Laboratory results published in PubChem BioAssay (Tox21).
“And” between values parts separate entries of the source, which are not always exact repeats. Equal values may be shown once. Results filed as inconclusive are left out. Where a call stands in place of a potency, no number is given. The source holds several records for some structures; these can differ, active in one and inactive in another. The source made the active and inactive calls. Unless noted, the call rests on the fitted dose curve; in most records, active means well fitted curve in the direction sought with a large enough effect in the repeat runs; inconclusive means weak or mixed curves; inactive means no such curve, though single readings can be large; an effect the other way counts as inactive or inconclusive.

Assays:
[1] = molecular target: Luciferin 4-monooxygenase (Photinus pyralis) (UniProt P08659); assay: qHTS assay to identify small molecule inhibitors of firefly luciferase (AID 1224835); further: nearly all actives have a fitted effect of over 25% in size
Luciferin 4-monooxygenase (Photinus pyralis), sequence (P08659 whole entry, looked up): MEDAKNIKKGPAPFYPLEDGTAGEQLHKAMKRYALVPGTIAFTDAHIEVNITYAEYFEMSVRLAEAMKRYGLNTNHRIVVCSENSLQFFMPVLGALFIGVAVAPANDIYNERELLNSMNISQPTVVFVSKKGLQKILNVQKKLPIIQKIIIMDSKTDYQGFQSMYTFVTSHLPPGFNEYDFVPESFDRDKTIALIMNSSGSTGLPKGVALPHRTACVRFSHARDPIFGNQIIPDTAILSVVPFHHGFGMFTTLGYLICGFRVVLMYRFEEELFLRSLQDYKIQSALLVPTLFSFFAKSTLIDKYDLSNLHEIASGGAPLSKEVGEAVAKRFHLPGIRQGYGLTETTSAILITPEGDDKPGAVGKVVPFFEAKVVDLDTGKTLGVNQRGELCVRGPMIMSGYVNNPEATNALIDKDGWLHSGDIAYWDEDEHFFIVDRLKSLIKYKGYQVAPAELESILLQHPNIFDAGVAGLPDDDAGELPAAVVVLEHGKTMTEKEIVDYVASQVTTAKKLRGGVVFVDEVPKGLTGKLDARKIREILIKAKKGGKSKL
In short: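 Biochemical qHTS: compounds run as interplate titrations against purified firefly enzyme, with D-luciferin and ATP each at its KM concentration. Light output recorded by CCD imaging.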

[2] = qHTS assay to identify small molecule agonists of the constitutive androstane receptor (CAR) signaling pathway - cell viability counter screen (AID 1224836); further: nearly all actives have a fitted effect of over 45% in size
In short: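 Double-stable HepG2 hepatoma cells (hCAR plus CYP2B6-2.2kb) are treated for 23 h at 37 C with test compounds in 15-point concentration series. PK11195 at 0.75 uM final is co-added. Cell viability is quantified by CellTiter-Fluor.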

[3] = qHTS assay to identify small molecule antagonists of the constitutive androstane receptor (CAR) signaling pathway - cell viability counter screen (AID 1224837); further: nearly all actives have a fitted effect of over 45% in size
In short: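 Counter screen run in HepG2-CYP2B6-hCAR cells: 4 hr settle, compound titration (15 concentrations) with 50 nM CITCO, 23 hr at 37 C/5% CO2, CellTiter-Fluor fluorescence.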

[4] = molecular target: Nuclear receptor subfamily 1 group I member 3 (Homo sapiens) (UniProt Q14994); assay: qHTS assay to identify small molecule agonists of the constitutive androstane receptor (CAR) signaling pathway (AID 1224839); further: nearly all actives have a fitted effect of over 15% in size
Nuclear receptor subfamily 1 group I member 3 (Homo sapiens), sequence (Q14994 whole entry, looked up): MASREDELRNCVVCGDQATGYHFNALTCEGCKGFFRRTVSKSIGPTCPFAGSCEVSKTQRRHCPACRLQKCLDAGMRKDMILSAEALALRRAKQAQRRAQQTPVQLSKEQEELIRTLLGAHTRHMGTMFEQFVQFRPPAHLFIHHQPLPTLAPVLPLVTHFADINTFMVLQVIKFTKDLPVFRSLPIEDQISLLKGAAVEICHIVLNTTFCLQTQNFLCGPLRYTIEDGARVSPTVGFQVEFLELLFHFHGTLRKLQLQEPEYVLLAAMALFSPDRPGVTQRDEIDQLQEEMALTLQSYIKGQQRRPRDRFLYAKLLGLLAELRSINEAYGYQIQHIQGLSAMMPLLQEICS
In short: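 Readout: firefly luciferase luminescence via ONE-Glo. System: HepG2 double-stable for hCAR and CYP2B6-2.2kb. Conditions: 15-point compound titration, PK11195 at 0.75 uM final, 24 h incubation.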

[5] = qHTS assay to identify small molecule antagonists of the estrogen related receptor signaling pathway with the pleiotropic PPARgamma coactivator (PGC) from Tox21 10K library - cell viability counter screen (AID 1224840; active means well fitted cell-killing curve with a large enough effect in the repeat runs, not every such curve was filed as active; further: nearly all actives have a fitted effect of over 40% in size)
In short: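 Following seeding of 2,000 PGC/ERR cells/well and 6 hours' incubation, test compounds were delivered in DMSO. The plates then sat 17.5 hours at 37 C before a fluorogenic live-cell protease reagent (CellTiter-Fluor) was read after 30 min.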

[6] = qHTS assay to identify small molecule antagonists of the estrogen related receptor signaling pathway with the pleiotropic PPARgamma coactivator (PGC) from Tox21 10K library (AID 1224841; call rule not given here; further: actives are mostly falling curves and most rising ones were filed inactive; nearly all actives have a fitted effect of over 50% in size)
In short: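 qHTS antagonist format: PGC/ERR cells, 2k/well, compound in DMSO by pin transfer after 6 h attachment, 18 h treatment at 37 C, One-Glo luminescence read at 30 min.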

[7] = molecular target: Thyrotropin receptor (Homo sapiens) (UniProt P16473); assay: qHTS assay to identify small molecule agonists of the thyroid stimulating hormone receptor (TSHR) signaling pathway (AID 1224843; calls by dose curve; further: nearly all actives have a fitted effect of over 45% in size)
Thyrotropin receptor (Homo sapiens), sequence (P16473 whole entry, looked up): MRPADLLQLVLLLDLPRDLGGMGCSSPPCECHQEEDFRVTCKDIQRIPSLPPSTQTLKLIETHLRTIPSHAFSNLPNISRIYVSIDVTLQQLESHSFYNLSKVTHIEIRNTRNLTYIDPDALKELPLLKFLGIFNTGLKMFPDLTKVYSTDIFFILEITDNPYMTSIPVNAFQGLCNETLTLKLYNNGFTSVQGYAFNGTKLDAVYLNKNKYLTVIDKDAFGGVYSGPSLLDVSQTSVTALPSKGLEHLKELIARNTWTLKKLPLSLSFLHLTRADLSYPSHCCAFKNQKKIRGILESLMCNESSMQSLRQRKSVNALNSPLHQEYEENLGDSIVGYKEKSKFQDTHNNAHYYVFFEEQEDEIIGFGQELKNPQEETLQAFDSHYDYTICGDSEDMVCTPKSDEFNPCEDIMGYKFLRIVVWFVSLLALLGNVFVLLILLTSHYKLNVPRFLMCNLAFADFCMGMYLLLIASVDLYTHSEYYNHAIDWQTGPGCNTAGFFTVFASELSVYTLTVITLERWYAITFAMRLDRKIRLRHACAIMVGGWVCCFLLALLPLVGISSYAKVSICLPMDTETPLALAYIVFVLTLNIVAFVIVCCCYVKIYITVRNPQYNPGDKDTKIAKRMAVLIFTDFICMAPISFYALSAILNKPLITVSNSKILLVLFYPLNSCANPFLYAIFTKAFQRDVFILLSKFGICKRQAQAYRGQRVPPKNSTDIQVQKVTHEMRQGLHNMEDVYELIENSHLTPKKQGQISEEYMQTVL
In short: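 Steps: seed 800 TSHR-HEK293 cells per well; add test compound and hold 30 min at ambient temperature; dispense cAMP-d2 then anti-cAMP cryptate; incubate 1 h at ambient; measure fluorescence intensity.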

[8] = qHTS assay to identify small molecule antagonists of the estrogen related receptor (ERR) signaling pathway from Tox21 library - cell viability counter screen (AID 1224834); further: nearly all actives have a fitted effect of over 30% in size
In short: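 After 17.5 h of compound exposure at 37 C, ERR cells are incubated with CellTiter-Fluor for 30 min and fluorescence intensity serves as the viability measure.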

[9] = molecular target: Nuclear receptor subfamily 1 group I member 3 (Homo sapiens) (UniProt Q14994); assay: qHTS assay to identify small molecule antagonists of the constitutive androstane receptor (CAR) signaling pathway (AID 1224838);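 further: HepG2 cells stably expressing hCAR with CYP2B6 luciferase reporter stimulated by CITCO; nearly all actives have a fitted effect of over 40% in size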
In short: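 Cell line: HepG2 double-stable for hCAR and CYP2B6-2.2kb reporter. Agonist: CITCO, 50 nM final. Compounds: 15 concentrations, 24 h, 37 C. Detection: ONE-Glo luminescence.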
Potency means the concentration at half of the fitted maximal effect.

O=CC(=O)c1ccccc1
Potency [1]: inactive | Potency [2]: inactive | Potency [3]: inactive | Potency [4]: inactive | Potency [5]: inactive | Potency [6]: inactive | Potency [7]: 27.3 µM (active)

CCCCOC(=O)c1ccc(O)cc1
Potency [8]: inactive | Potency [1]: 80.7 µM (active) and 63.3 µM (active) and inactive | Potency [3]: inactive | Potency [4]: 55.1 µM (active) and 30.6 µM (active) and inactive | Potency [7]: inactive

NC(=O)c1cccnc1
Potency [8]: inactive | Potency [1]: inactive | Potency [3]: inactive | Potency [4]: inactive | Potency [7]: inactive

Cc1cc(=O)oc2cc(O)ccc12
Potency [8]: inactive | Potency [1]: inactive | Potency [3]: inactive | Potency [4]: inactive | Potency [7]: inactive

CC12CCC(CC1)C(C)(C)O2
Potency [1]: inactive | Potency [2]: inactive | Potency [3]: inactive | Potency [5]: inactive | Potency [7]: inactive

CCOc1ccc(NC(C)=O)cc1
Potency [1]: inactive | Potency [2]: inactive | Potency [3]: inactive | Potency [5]: inactive | Potency [6]: inactive | Potency [7]: inactive

NC(=O)n1c(O)c(C(=O)c2cccs2)c2cc(Cl)ccc21
Potency [8]: 23.7 µM (active) | Potency [1]: 30.9 µM (active) | Potency [9]: inactive | Potency [4]: 13.3 µM (active) | Potency [7]: inactive

CN(C)C(=O)Nc1ccc(Cl)c(Cl)c1
Potency [1]: inactive | Potency [2]: inactive | Potency [3]: inactive | Potency [6]: inactive | Potency [7]: inactive

COc1ccc(OC(F)(F)F)cc1CN[C@H]1CCCN[C@H]1c1ccccc1
Potency [1]: inactive | Potency [2]: 61.1 µM (active) | Potency [3]: 54.5 µM (active) | Potency [9]: 54.5 µM (active) | Potency [4]: inactive

Cc1cccc(C)c1
Potency [1]: inactive | Potency [3]: inactive | Potency [9]: inactive | Potency [4]: inactive | Potency [5]: inactive | Potency [6]: inactive | Potency [7]: inactive

CCCCCCc1ccc(O)cc1O
Potency [1]: inactive | Potency [3]: inactive | Potency [4]: inactive | Potency [5]: inactive | Potency [6]: inactive | Potency [7]: inactive

C1CCC(C(CC2CCCCN2)C2CCCCC2)CC1 (stereo unspecified)
Potency [1]: inactive | Potency [4]: inactive

CCCCCCCCCCCCCCCC[N+](C)(C)Cc1ccccc1
Potency [1]: inactive | Potency [2]: inactive | Potency [4]: inactive | Potency [5]: 63.1 µM (active) and 49.4 µM (active) and inactive | Potency [6]: 31.6 µM (active) and 24.8 µM (active) and 10.6 µM (active)

Oc1ccccc1
Potency [2]: inactive | Potency [3]: inactive | Potency [9]: inactive | Potency [4]: inactive | Potency [5]: inactive | Potency [7]: inactive

CC(O)(P(=O)(O)O)P(=O)(O)O
Potency [1]: inactive | Potency [3]: inactive | Potency [5]: inactive | Potency [7]: inactive

O=C1OC2(c3ccccc31)c1cc(Br)c(O)c(Br)c1Oc1c2cc(Br)c(O)c1Br
Potency [1]: 28.7 µM (active) and 36.6 µM (active) | Potency [3]: 7.81 µM (active) and 25 µM (active) | Potency [4]: inactive
